High-throughput results from PubChem.
Polio RdRp inh: inhibitors of poliovirus RNA polymerase binding and polymerization; P03300; poliovirus polymerase elongation, fluorescence polarization; hits give low values; % elongation, % (compound at 16.7 µg/mL); 150,000 tested, 0.66% active; AID 588519; in the data active = % elongation below about 90%
Target sequence (P03300 1749-2209 limits assumed): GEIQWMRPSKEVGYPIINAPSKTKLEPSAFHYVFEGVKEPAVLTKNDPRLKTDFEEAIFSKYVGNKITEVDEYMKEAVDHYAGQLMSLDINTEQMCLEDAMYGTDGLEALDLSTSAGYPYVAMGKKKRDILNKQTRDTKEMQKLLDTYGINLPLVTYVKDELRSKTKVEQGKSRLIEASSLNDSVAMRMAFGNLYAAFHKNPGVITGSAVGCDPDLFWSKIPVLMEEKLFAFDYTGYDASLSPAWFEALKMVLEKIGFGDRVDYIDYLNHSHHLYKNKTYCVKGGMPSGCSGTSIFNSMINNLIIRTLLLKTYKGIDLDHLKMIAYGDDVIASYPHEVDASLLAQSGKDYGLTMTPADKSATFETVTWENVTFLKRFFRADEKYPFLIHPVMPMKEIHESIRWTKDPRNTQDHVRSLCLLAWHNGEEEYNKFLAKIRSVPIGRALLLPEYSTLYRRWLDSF
AID504770: E. coli YBA685 growth inhibition, screen for V. cholerae RctB inhibitors. E. coli YBA685 rctB-dependent plasmid, OD600 growth, 3 h; hits give low values. z-score (concentration not given with the values). 130,000 tested, 0.27% active. AID 504770; in the data active = z-score below about -2, passing the limit was not always enough
Mtb MenB inh: inhibitors of Mycobacterium tuberculosis MenB enzyme; P9WNP5; MenB enzyme assay, absorbance read-out; inhibition, % (concentration not given with the values); 100,000 tested, 0.43% active; AID 540299; in the data active = inhibition above about 21%, passing the limit was not always enough
MbtI inh: inhibitors of Mycobacterium tuberculosis siderophore enzyme MbtI; P9WFX0; AID 493033; 100,000 tested, 0.89% active; inhibition, % (no concentration beside the values); purified MbtI enzyme, fluorescence intensity read-out; in the data active = inhibition mostly above about 56%, no sharp cut-off; inactive = mostly below about 77%
The depositor's hits bear a star; ! = not confirmed by another sample. The list is not random: actives were taken first. Their share in the collection is about 1.4%.

Screening CN(c1ccc(O)cc1)c1nc(O)c(C2=c3ccccc3=NC2=O)s1 returned Polio RdRp inh 100, AID504770 -0.45, Mtb MenB inh -128 and MbtI inh -12.
COc1ccccc1/C=C1/SC(=S)NC1=O was read as Polio RdRp inh 107, AID504770 0.15 and MbtI inh -2.
For CC1(C)CC(NC(=O)CCc2ccccc2)CC(C)(C)N1 the results were Polio RdRp inh 101, AID504770 0.7, Mtb MenB inh 39* and MbtI inh 4.
`Nn1c(SCC(=O)NCc2ccc3c(c2)OCO3)nncc1=O` gave Polio RdRp inh 100, AID504770 -0.6, Mtb MenB inh -47 and MbtI inh -1.
COC(=O)c1c(NC(=S)NCc2ccco2)sc2c1CCC(C)C2 (centres undefined) was read as Polio RdRp inh 101, AID504770 -0.05, Mtb MenB inh -18 and MbtI inh -3.
For CC(C)Cn1c(O)c(N=NC(=S)NC(C)C)c2ccccc21 the results were Polio RdRp inh 97, AID504770 0.55, Mtb MenB inh -112 and MbtI inh -71.
Screening C=Cc1ccc2c(ccn2C(C)=O)c1 returned Polio RdRp inh 101, AID504770 0.15, Mtb MenB inh 20 and MbtI inh 3.
`COc1cc(OC)cc(C(=O)Nc2cc(NC(=O)c3ccco3)ccc2OC)c1` gave Polio RdRp inh 99, AID504770 -0.4, Mtb MenB inh 48* and MbtI inh 9.
`O=C1CC(CSc2ccc(Cl)cc2)=NN1c1nc2ccccc2s1` gave Polio RdRp inh 103, AID504770 0.4, Mtb MenB inh -50 and MbtI inh -6.
Screening Cc1cc(C)c(O)c(N)c1 returned Polio RdRp inh 105, AID504770 0.4, Mtb MenB inh 7 and MbtI inh 101*.
Screening CCc1nnc(Cn2nnc3c(=O)[nH]c(C(=O)Nc4ccc(C)cc4)nc32)s1 returned Polio RdRp inh 86*, AID504770 -0.5, Mtb MenB inh -89 and MbtI inh 16.
`COc1ccc(CSc2nnc(C)s2)cc1F` gave Polio RdRp inh 102, AID504770 0.95, Mtb MenB inh 56* and MbtI inh 0.
For COc1ccc2c(c1)CCc1c(C(=O)N3C(C)CCCC3C)noc1-2 (centres undefined) the results were Polio RdRp inh 103, AID504770 -3*, Mtb MenB inh -28 and MbtI inh 11.
For CN(C)C(=O)COc1ncnc2ccccc12 the results were Polio RdRp inh 102, AID504770 -0.6 and MbtI inh -1.
Nn1c(SCCOc2ccccc2)nnc1-c1ccccc1 was read as Polio RdRp inh 79*, AID504770 1.1, Mtb MenB inh -30 and MbtI inh 34.
N#CSC(C#N)Cc1ccc(Cl)c(Cl)c1 (centres undefined) was read as Polio RdRp inh 92, AID504770 -4.2* and MbtI inh 89*.
For O=C(NC(=S)OCc1ccccc1Cl)c1ccco1 the results were Polio RdRp inh 101, AID504770 -0.8 and MbtI inh -10.
Screening O=C(COC(=O)c1cc2ccccc2oc1=O)Nc1ncccn1 returned Polio RdRp inh 88*, AID504770 1.1, Mtb MenB inh -21 and MbtI inh -96.
Screening S=c1[nH]c2ccccc2n1-c1ccccc1 returned Polio RdRp inh 78*, AID504770 0.2, Mtb MenB inh -30 and MbtI inh 92*.
For COc1ccc(C2SC(C)C(=O)N2CCCn2ccnc2)cc1OC (centres undefined) the results were Polio RdRp inh 96, AID504770 0.9, Mtb MenB inh -43 and MbtI inh 13.
For Cc1noc(C)c1COc1cccc(C(=O)N2CCc3ccccc32)c1 the results were Polio RdRp inh 106, AID504770 -2.5*, Mtb MenB inh -17 and MbtI inh -2.
CCOCCCN=C1SCC(CC)N1C(=O)c1ccc(C#N)cc1 (centres undefined) was read as Polio RdRp inh 89*, AID504770 -0.25, Mtb MenB inh 4 and MbtI inh -8.
Screening CC1CN(c2nc(C(F)(F)F)cc(=O)[nH]2)CC(C)O1 (centres undefined) returned AID504770 -0.35.
For O=C(N=C=S)c1ccc2ccccc2c1 the results were Polio RdRp inh 75*, AID504770 -1.1, Mtb MenB inh -67 and MbtI inh inactive.
COc1ccccc1-n1cnnc1SC(C)C(=O)NCCC1=CCCCC1 (centres undefined) was read as Polio RdRp inh 102, AID504770 1.2, Mtb MenB inh 4 and MbtI inh 9.
For Brc1cc(I)ccn1 the results were Polio RdRp inh 102, AID504770 0.2, Mtb MenB inh -6 and MbtI inh -4.
Screening CCCOc1ccc(C(=O)CCN(C)C)cc1 returned Polio RdRp inh 97, AID504770 -0.85, Mtb MenB inh -57 and MbtI inh 59*.
CC(C)(C)c1cs/c(=N/c2ccccn2)n1-c1ccc(Cl)cc1 was read as Polio RdRp inh 102, AID504770 0.35, Mtb MenB inh -6 and MbtI inh -11.
`Cc1[nH]n(-c2nc3ccccc3[nH]2)c(=O)c1C1OC(=O)c2ccccc21` (centres undefined) gave Polio RdRp inh 62*, AID504770 -0.65, Mtb MenB inh -21 and MbtI inh 100*.
Screening Cc1c(C)[n+]([O-])c2ccc3c(non3O)c12 returned Polio RdRp inh 101, AID504770 -2.2*, Mtb MenB inh -138 and MbtI inh 13.
`Clc1ccc(-c2csc3ncnc(NCc4ccco4)c23)cc1` gave Polio RdRp inh 102, AID504770 0.65, Mtb MenB inh -6 and MbtI inh 7.
Screening CC1CCN(C(=O)COC(=O)Cc2ccc(Cl)cc2)CC1 returned Polio RdRp inh 102, AID504770 -0.4 and MbtI inh -5.
O=S(=O)(c1ccc(Br)cc1)N1CCNCC1 was read as Polio RdRp inh 104, AID504770 0.5 and Mtb MenB inh 6.
`N#Cc1ccccc1N1C(=O)c2ccccc2S1(=O)=O` gave AID504770 -0.7.
Screening C=CCc1c(C)[nH]n(-c2ccc(C(=O)O)cc2)c1=O returned Polio RdRp inh 98, AID504770 -0.75, Mtb MenB inh -41 and MbtI inh 14.
For COc1ccccc1NC(=O)c1c(C)[nH]c(=S)c(C#N)c1-c1ccc(C)o1 the results were Polio RdRp inh 100, AID504770 0.5, Mtb MenB inh -63 and MbtI inh 45.
For O=c1c(Cl)c(Nc2ccc(F)cc2)cnn1-c1ccccc1 the results were Polio RdRp inh 84*, AID504770 -0.4, Mtb MenB inh 3 and MbtI inh 3.
Screening Cn1cc(NC(=O)NCc2ccccn2)c2ccccc2c1=O returned Polio RdRp inh 99, AID504770 -2*, Mtb MenB inh -18 and MbtI inh -17.
`Cc1cc(NCCN2CCCCC2)c2ccc3ccccc3c2n1` gave Polio RdRp inh 69*, AID504770 1.1, Mtb MenB inh -1 and MbtI inh inactive.
Screening CC(=O)N1CCCCC1c1cccnc1.O=[N+]([O-])O.[Ag] (centres undefined) returned Polio RdRp inh 60*, AID504770 -5.5* and Mtb MenB inh -36.
`CN1CCC(N(Cc2ccco2)C(=O)c2cc3sccc3n2Cc2ccccc2)CC1` gave Polio RdRp inh 102, AID504770 -0.7, Mtb MenB inh -22 and MbtI inh 8.
O=c1c2c(-c3cccs3)csc2[nH]c(=S)n1-c1ccccc1 was read as Polio RdRp inh 83*!, AID504770 1.8, Mtb MenB inh -43 and MbtI inh 99*!.
NC1=NN=C(c2ccccc2)CS1 was read as Polio RdRp inh 97, AID504770 -0.6, Mtb MenB inh -57 and MbtI inh 65*.
`CC(C)Cc1csc2ncnc(NCCO)c12` gave Polio RdRp inh 88*, AID504770 0.1, Mtb MenB inh 1 and MbtI inh 2.
